# Compounds with a hit are over-represented: about 3.1% of the library has one in this group of screens.
# SUMO Mot1 rescue: blocks SUMOylation pathway, rescuing yeast Mot1-301 growth. S. cerevisiae Mot1-301 growth rescue, ATP luminescence, 38.5C; percent above DMSO median, 100 means doubled. growth rescue, % at 18.8 µM. actives 1% (n = 320,000). AID 2716;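 active = every valid replicate shows activation above 250% relative to neutral control wells; inactive = the rest, any valid replicate at or below 250%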;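 note: OY570 slx delta 5 strain wells were the positive control but not used for scaling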
# Calb FLC: affects C. albicans growth with fluconazole. growth inhibition, % (no concentration beside the values). actives 0.57% (n = 300,000). AID 1979. C. albicans CaCi-2 (fluconazole-resistant clinical isolate) + fluconazole, Alamar Blue growth, 48 h;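 active = growth inhibition above about 58% in most replicates, limit read from the data, passing the limit was not always enough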;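 note: all wells also contain fluconazole at 8 µg/ml as a sub-toxic cotreatment; 0% = median of DMSO wells and 100% = median of geldanamycin control wells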
# NadD inh: blocks S. aureus nicotinate mononucleotide adenylyltransferase. purified NadD enzyme, colorimetric absorbance read-out. inhibition, % at 20 µM. actives 0.78% (n = 360,000); in the data active = inhibition above about 26%
# ATG4B inhibitor: blocks human ATG4B protease cleavage of LC3 substrate; Q9Y4P1; ATG4B cleavage of LC3-PLA2, NBD-HPC fluorescence, 1 h; inhibition, % at 8.33 µM; actives 0.51% (n = 340,000); AID 504462; in the data active = inhibition above about 40%
# FAS-TE inh: FAS thioesterase (human) inhibition | inhibition, % at 15 µM | actives 0.67% (n = 360,000) | recombinant FAS-TE, OMFH fluorogenic substrate, fluorescence endpoint | AID 602261 | P49327;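 active = compounds whose normalised, plate-corrected inhibition of enzyme fluorescence in the single-dose primary screen is 50% or more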;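 note: 0% = DMSO with enzyme and 100% = substrate without enzyme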
# Starred values were filed as active, the others as inactive; . = no result shown; ! = not active in a repeat.
SMILES,SUMO Mot1 rescue,Calb FLC,NadD inh,ATG4B inhibitor,FAS-TE inh
CCn1nnnc1NC(=O)c1cccc(OC)c1,-2.5,-1.1,-7.7,-11.2,-8.6
CCCCNC(=S)NNC(=O)c1cc(-c2ccncc2)nc2ccccc12,6.3,50.0,10.5,1.0,0.8
COc1cccc(N2CCN(c3ncnc4c3[nH]c3ccccc34)CC2C)c1 (configuration not stated),522.7*,-1.9,.,.,.
CC(=O)c1ccc2oc3ccccc3c(=O)c2c1,-19.6,-1.9,-3.7,-4.9,-1.8
CSc1ccc(C(=O)C2CCCN(C(=O)c3cc4cc(F)ccc4[nH]3)C2)cc1 (configuration not stated),446.7*,5.0,-1.5,14.0,14.6
C=CCn1c(SCC(=O)O)nnc1-c1cccs1,-6.6,2.2,-7.7,5.0,-4.3
Nc1cc(=O)[nH]c(SCC(=O)Nc2ccc(Oc3ccccc3)cc2)n1,-16.5,0.6,4.4,-13.5,-2.1
COc1ccc(S(=O)(=O)Nc2c(C)n(C)n(-c3ccccc3)c2=O)cc1C(=O)O,273.8*,6.3,-3.0,-12.5,-6.2
CN(CC(=O)Nc1ccccc1Cl)C(=O)COC(=O)c1cc([N+](=O)[O-])ccc1N1CCOCC1,5.8,-0.9,-0.2,-3.0,42.3
O=C(c1ccccc1)c1c[nH]c(C(=O)NNc2ccccc2)c1,404.2*,99.1*,-7.0,3.5,0.1
N#C/C(=C\c1ccc([N+](=O)[O-])o1)C(=O)Nc1ccc(F)cc1,323.2*,1.4,13.3,-2.5,10.6
CN1CCn2cnc(C(=O)N3CCN(c4ccccc4)CC3)c2C1=O,.,.,-5.8,.,-7.1
CC(C)CN(C(=O)c1cccc(Cl)c1)c1c(N)n(Cc2ccccc2)c(=O)[nH]c1=O,3.7,.,-7.5,-3.3,0.0
Cc1ccc(C)c(S(=O)(=O)N2CCN(Cc3ccc(O)c4ncccc34)CC2)c1,-18.2,109.9*,12.3,-8.5,9.4
COc1ccc(C(=O)c2cc([N+](=O)[O-])ccc2N2CCOCC2)cc1,-22.7,-7.6,-7.8,-9.6,23.0
Cc1cc(N=Nc2ccc(C)c(N=Nc3cc(C)c(N)cc3N)c2)c(N)cc1N,-36.3,1.1,29.8*,-1.7,-0.1
CC1(C(=O)N/N=C/c2ccc([N+](=O)[O-])o2)CC1(Br)Br (configuration not stated),7.4,91.5*,-4.6,-1.1,-1.0
O=c1c(Cl)c(NCCCO)cnn1-c1nc2ccccc2[nH]1,16.9,77.8*,-4.1,-3.2,2.6
Nc1[nH]n2c(=O)cc(-c3ccccc3)nc2c1N=Nc1ccccc1,-15.8,0.1,30.7*,-1.1,3.3
CC1(C)CC(=O)C2=C(C1)c1c(ccc3ccccc13)NC2c1ccc(OCC(=O)O)cc1 (configuration not stated),14.4,18.5,3.5,2.2,0.0
O=C(Cc1ccc(O)cc1)N/N=C/c1cccnc1,5.3,101.7*,-0.5,2.6,-4.8
Cc1cccc(C(C)C)c1NS(=O)(=O)c1cn(C)nc1C,-7.4,-2.6,0.6,-6.2,-2.0
CSc1ccc(COC(=O)CCS(=O)(=O)c2ccc(C)cc2)cc1,-28.8,-3.4,-1.7,2.6,19.6
O=[N+]([O-])c1cc(S(=O)(=O)C(F)(F)F)ccc1Sc1nc2ccccc2s1,.,110.9*,3.0,12.1,35.9
O=C(CSc1nnc(NC(=O)C2CC2)s1)NCc1ccccc1Cl,-0.5,0.4,-0.3,11.6,-5.4
SMILES,SUMO Mot1 rescue,Calb FLC,NadD inh,ATG4B inhibitor,FAS-TE inh
COc1ccc(COCC(O)CN(Cc2ccco2)Cc2ccccc2O)cc1 (configuration not stated),-1.3,1.2,-8.2,8.2,6.7
COC(=O)c1c(NC(=O)C(=O)N2CCOCC2)sc2c1CCCC2,1.8,-2.8,-7.3,-5.2,4.8
O=C(OCC(=O)N1CCN(C(=O)c2ccco2)CC1)c1cc(-c2ccco2)nc2ccccc12,3.9,-15.5,43.7*,1.8,1.0
Oc1ccc(CN2CCC(Cc3ccccc3)CC2)c2cccnc12,.,112.3*,.,8.8,.
Clc1ccc(N=c2ssnc2Cl)cc1,339.6*,-2.9,27.7,-17.6,-3.7
COc1cc2ccccc2cc1C(=O)OCC(=O)N(CC(C)C)c1c(N)n(Cc2ccccc2)c(=O)[nH]c1=O,3.7,-2.8,6.9,-15.1,-1.0
Cc1cc(C(=O)OCC(=O)Nc2ccc(S(N)(=O)=O)cc2)c2ccccc2n1,339.2,126.8*,-1.3,-6.1,-2.0
COc1ccc(-n2c(=O)c3c4c(sc3n3c(=S)[nH]nc23)CCCC4)cc1,0.0,92.8*,5.7,-2.6,-0.1
COc1ccc(CN2CCN(Cc3ccc(Br)cc3)CC2)c(OC)c1OC,22.1,.,-6.9,3.3,-4.2
CC1(C)Cc2ccccc2C(N/N=C/c2ccc([N+](=O)[O-])cc2)=N1,.,74.5*,8.5,-0.4,5.7
CC1(C)CC(=O)C=C(c2ccc(COC(=O)c3cccc(C(F)(F)F)c3)cc2)C1=O,.,.,10.8,.,32.9
CCN1C(=O)[C@H]2[C@@H](c3ccc(-c4ccc(OC)cc4)cc3)N3CCCC[C@@]3(C(=O)OC)[C@H]2C1=O,787.8*,-1.1,-5.6,-5.6,38.8
O=C(CSc1nc(O)cc(=O)n1-c1ccc(Cl)c(Cl)c1)Nc1ccc(Cl)cc1Cl,2.6,-3.5,11.6,4.1,9.0
C[C@H]1[C@H](C)CC[C@]2(C(=O)O)CC[C@]3(C)C(=CC[C@@H]4[C@@]5(C)CC[C@H](O)C(C)(C)[C@@H]5CC[C@]43C)[C@H]12,17.5,.,47.4*,-8.6,-3.8
COc1ccc(NC(=O)c2cc(S(=O)(=O)N3CCCCC3)ccc2OC)cc1,5.0,-17.8,-6.9,-2.3,8.2
O=C1c2cccnc2C(=O)N1CNc1ccc(Cl)cc1,8.3,134.0*,3.4,-7.5,-3.8
C[C@@H]1CN([C@@H](C)CO)C(=O)CCCn2nncc2CO[C@@H]1CN(C)C(=O)c1ccc(N2CCN(C)CC2)cc1,.,.,-5.3,.,-7.0
CCN(CC)S(=O)(=O)c1ccc(N/N=C/c2ccc(O)cc2O)nc1,-22.2,90.6*,-1.4,-21.2,1.5
C=CCOC(=O)c1sc(NC(=O)c2ccco2)nc1C,144.3,78.5*,-2.6,2.6,-6.7
Cc1cc(C)c(S(=O)(=O)/N=C2/C=C(Sc3ncn[nH]3)C(=O)c3ccccc32)cc1C,-7.9,.,90.5*,-18.1,4.2
BrC(=C\c1ccccc1)/C=N/Nc1ccc2nncn2n1,-1.2,-4.0,-5.1,-9.3,-6.0
N#Cc1ccc(N=c2ssnc2Cl)cc1,303.3*!,-14.6,19.8,-4.5,-10.4
O=C(CSCc1cccc(CSCC(=O)Nc2ccccc2)n1)Nc1ccccc1,0.6,111.3*,1.4,-3.6,1.8
CCC(=O)OC1(C)C(=O)C=C2C=C(c3ccsc3)OC=C2C1=O (configuration not stated),11.8,2.6,20.7,81.7*,-2.0
